High-throughput results deposited in PubChem by several laboratories.
HCT116 PTEN-null: suppresses growth of cells with PTEN deletion; HCT116 PTEN-null viability, CellTiter-Glo, 60 h; active compounds read low; viability, % at 10 µM; 140,000 compounds, 1.2% hits; AID 827;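 active = viability at or below a set limit, 4 SD under the median of all tested compounds, cut at about 3.7% in these data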;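 also: PTEN knockout HCT116 line with beta catenin targeted HCT116 as companion control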
Autophagy mod: autophagy modulation, high-content screen; MEF GFP-LC3 puncta imaging; test concentration mostly 10 µM; calls only at 10 µM (by protocol); 190,000 compounds, 0.98% hits;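 active = percentage of spot-positive cells more than 3 SD above its plate mean, without a fluorescence outlier flag or 80% toxicity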;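 also: spot-positive cell cutoff set from DMSO-treated cells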
Insulin prom inh: TRM-6 insulin promoter activity inhibition; TRM-6 cells (human fetal islet line), insulin promoter-eGFP reporter, imaging; reporter expression induced with tamoxifen; inhibition, % at 2 µM; 130,000 compounds, 0.9% hits;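 active = inhibition above the mean plus 3 SD, with well images judged a real hit on visual review, cut at about 60% in these data, passing the limit was not always enough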
Insulin prom up: MIN6 insulin promoter up-regulation. MIN6 insulin promoter-GFP reporter, high-content imaging; active compounds read high. 190,000 compounds, 0.3% hits. z-score at 5 µM;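 active = z-score above 3 at 5 µM with at least 500 cells counted in the well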
bCat KO growth: beta-catenin-lacking colon tumor cell growth suppression; HCT116 beta-catenin knockout viability, CellTiter-Glo, 60 h; active compounds read low; viability, % at 10 µM; 140,000 compounds, 1.5% hits; AID 818;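 active = viability at or under a set limit, the compound median less 4 SD, cut at about 6% in these data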;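 also: 0% = Hyamine 1622 control at 20 µM and 100% = untreated cell control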
Lmaj promast: Leishmania major promastigote growth inhibition. Leishmania major promastigotes, resazurin fluorescence viability. inhibition, % at 10 µM. 200,000 compounds, 9% hits; in the data active = inhibition above about 50%;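 also: promastigotes grown with compound for 44 hours at 28 °C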
Starred values were filed as active, the others as inactive; i = inactive; ? = inconclusive; . = no result given; + = active, no number. Most compounds without a hit are left out; they make up all but 9.6% or so of the library.

SMILES	HCT116 PTEN-null	Autophagy mod	Insulin prom inh	Insulin prom up	bCat KO growth	Lmaj promast
COc1cc(N=C2C(=O)N3c4c(cccc42)C(C)=CC3(C)C)cc(OC)c1	10.5	i	20.7	0.29	11.8	61.4*
COc1ccc(CN(Cc2nc3ccccc3c(=O)[nH]2)C(=O)NC2CCCCC2)cc1	95.5	i	-59.5	0.16	84.4	4.1
COc1ccc(-n2cc(CNC3CCN(C)CC3)c(-c3cccc(F)c3)n2)cc1	.	i	.	-1.2	.	100.5*
COCCOC(=O)C1=C(C)NC(=O)NC1c1c(Cl)nc2ccccn2c1=O (configuration not stated)	102.2	i	.	0.03	91.6	-1.4
O=c1c2cc(NC(=S)NC3CC3)ccc2nc2n1CCCCC2	.	i	.	-0.55	.	9.4
COc1ccc(NCC(=O)Nc2ccc(Cl)cc2C)c(OC)c1	45.0	i	-82.9	0.78	50.2	99.0*
Cc1ncoc1C(=O)N1CCCC(C(=O)c2ccc(-c3ccccc3)cc2)C1 (configuration not stated)	.	i	.	-0.27	.	-6.8
CCOC(=O)c1oc2ccccc2c1NC(=O)COc1cccc(OC)c1	77.3	i	9.4	.	88.5	-8.4
Cc1cc(C)cc(N(CC(=O)N2CCC(C)CC2)S(C)(=O)=O)c1	97.5	i	43.8	-0.22	93.0	-7.3
Cc1c(C(=O)c2ccc(Cl)cc2Cl)cnc2cc3c(cc12)OCO3	58.5	i	22.2	.	44.1	7.8
CCN1/C(=C/c2ccc3cc(C)ccc3[n+]2CC)Sc2cc(C)c(C)cc21	.	+	.	?	.	100.3*
Cc1ccc(C(=O)N/C(=C\c2ccc([N+](=O)[O-])cc2)C(=O)NCCc2ccccc2)cc1	90.8	i	6.7	.	90.2	-4.2
CC[n+]1ccccc1/C=C/Nc1ccccc1	.	i	.	-0.06	.	-1.6
CNC(=O)COC(=O)c1cc(SC)ccc1Cl	.	+	.	0.25	.	-1.4
CCOC(=O)CSc1nc(N)c(C#N)cc1C#N	95.2	i	50.0	-0.46	85.2	-0.3
Cc1cc(=O)oc2cc(OCC(=O)Nc3cccc(S(=O)(=O)N(C)C)c3)ccc12	100.2	i	5.4	0.46	95.9	60.4*
COc1c(Br)cc(Br)cc1C(=O)O	91.2	i	.	-0.14	96.8	-1.5
CC/C(=N/Nc1ccc(Cl)cc1)c1cnnc(SC)n1	99.3	i	19.4	-0.02	98.3	54.3*
O=c1cc2ncc(-n3cc([N+](=O)[O-])cn3)cn2[nH]1	.	i	27.3	0.92	.	-6.5
Cc1cccc(-n2ncc3c(NCc4cccs4)ncnc32)c1	66.2	i	57.1	-0.39	76.2	96.7*
COc1ccc(CCn2c(-c3ccc(OC)cc3)nc3c(c(=O)c4ccccc4n3C)c2=O)cc1	.	.	.	-1.03	.	.
COc1ccc(CN2CCOCC2)cc1	101.0	i	50.0	-1.14	108.8	2.3
CCn1c(SCC(N)=O)nnc1-c1ccc2[nH]c(C)c(C)c2c1	94.8	i	54.0	-0.27	102.6	3.5
CCc1c(C)c(C#N)c2nc3ccccc3n2c1NCC1CCCO1 (configuration not stated)	99.9	i	-79.3	-0.88	91.6	68.1*
CCOC(=O)C1=C(C)Nc2ncnn2C1c1cccnc1 (configuration not stated)	94.6	i	17.9	-0.52	95.5	2.4
SMILES	HCT116 PTEN-null	Autophagy mod	Insulin prom inh	Insulin prom up	bCat KO growth	Lmaj promast
CC(NC(=O)/C(C#N)=C1\N=C(NC(=O)c2cccs2)c2ccccc21)c1ccccc1 (configuration not stated)	91.9	i	-78.8	3.96*	92.7	-7.0
Cc1ccccc1NC(=O)Cn1nc(C(F)(F)F)cc1C1CC1	90.0	i	21.1	-0.37	91.3	-1.4
CCOc1cc(C(=O)OCC(=O)c2c(N)n(C)c(=O)n(C)c2=O)cc(OCC)c1OCC	85.6	i	14.8	1.03	94.5	0.4
Cc1ccccc1NC(=S)NCC1CCN(C(C)c2ccccc2)C1 (configuration not stated)	.	i	.	-0.56	.	76.3*
CN1CCC(=C2c3ccccc3C=Cc3ccccc32)CC1	72.0	i	33.3	.	73.5	23.1
Cc1csc(C2=C(O)CN(CCc3ccccc3)C2=N)n1	97.1	i	7.1	-0.33	93.7	98.5*
Cc1[nH]nc2oc(=O)c(CCO)c(C)c12	95.5	i	36.2	.	94.2	-4.8
CCOC(=O)Cn1c(=NC(=O)c2sc3ccccc3c2Cl)sc2cc(S(N)(=O)=O)ccc21	2.8*	i	-48.0	-0.07	25.9	-7.9
CC(C)C(OC(=O)c1oc2ccccc2c1CSC1CCCCC1)C(=O)NC(N)=O (configuration not stated)	.	i	20.0	-0.34	.	-14.2
CC(OCC(O)CNCC1COc2ccccc2O1)c1ccc(Cl)cc1 (configuration not stated)	.	i	.	-0.49	.	90.7*
C=CCc1ccc(OCC(O)COc2ccc(CC=C)cc2OC)c(OC)c1	64.3	i	-23.1	.	67.7	12.4
CC(C)OC(=O)CSc1nc(N)c(C#N)cc1C#N	.	i	.	-0.94	.	-1.1
NS(=O)(=O)c1ccc(Nc2nc(-c3ccc(O)cc3O)cs2)cc1	93.9	i	-14.3	0.37	96.8	63.4*
CC(C)(C)[C@@H]1C=C(C(=O)NCc2ccccc2)O[C@H](OCc2ccc(CO)cc2)C1	.	i	.	0.67	.	96.6*
S=C(NCc1ccc(Cl)cc1Cl)NC1CCCCC1	80.9	i	-50.0	-0.39	80.6	3.1
Cc1nn2c(NCc3ccccn3)c3c(nc2c1-c1ccccc1)CCC3	.	.	.	-1.56	.	.
Cc1cc(C(=O)NCC2COc3ccccc3O2)c2ccccc2n1 (configuration not stated)	.	i	83.3*	.	.	-8.3
CC(C)(C)c1ccc(-c2cn(-c3ccc(Br)cc3)c3[n+]2CCCS3)cc1	.	i	-37.5	?	.	100.4*
Cc1cc(C)c(CSc2ncc(-c3ccc([N+](=O)[O-])cc3)[nH]2)c(C)c1	30.1	i	0.0	0.28	62.9	97.1*
CCOc1ccc(/C(CCC(=O)O)=N/NC(=S)NC(C)C)cc1	.	i	21.4	-0.57	.	-6.0
Cc1noc(/C=C/c2ccc(-c3ccccc3Cl)o2)c1[N+](=O)[O-]	94.1	+	.	.	97.5	-4.1
Cc1ccc(OCc2nnc(SCC(=O)c3ccccc3)n2-c2ccccc2)cc1	74.2	i	-37.5	.	78.9	99.8*
CCOc1ccc(-c2n[nH]c(C)c2Oc2ccccc2OC)c(O)c1	76.3	i	0.0	-0.63	75.5	10.7
C/C(=N\NC(=O)C1COc2ccccc2O1)c1ccccn1 (configuration not stated)	5.2	i	.	-0.57	5.0*	99.4*
Cc1ccc[n+](C(C)C(=O)c2ccc(-c3ccccc3)cc2)c1 (configuration not stated)	16.9	i	15.4	-2.9	16.1	98.1*
CCOC(=O)c1cnc2ccc(OCC)cc2c1N1CCN(c2ccccc2OC)CC1	77.4	i	-65.5	-2.38	72.4	31.9
O=C(Nc1cccnc1)c1cn(-c2ccccc2)nc1-c1cccs1	34.2	i	8.3	.	32.4	8.7
Cc1ccccc1CC1(CO)CCCN(Cc2ccc(C#CC(C)(C)O)cc2)C1 (configuration not stated)	.	i	-4.3	.	.	84.7*
CCOc1ccc(C(=O)NCCN2CCCC2)cc1	.	i	.	1.31	.	-3.1
CC1CCCCC1NC(=O)COC(=O)c1c2c(nc3ccccc13)/C(=C/c1ccco1)CC2 (configuration not stated)	74.3	i	-23.8	.	75.1	33.8
